Results filed as inconclusive are left out. Where a call stands in place of a potency, no number is given. Activity calls are given as the source filed them. The call rests on the fitted dose curve; in most records, active means well fitted inhibition curve with a large enough effect; inconclusive means small, poorly fitted or top-dose-only effect; inactive means flat fitted curve, though single readings scatter.

This note sets out measurements from PubChem BioAssay AID652016 (National Center for Advancing Translational Sciences (NCATS), 2013).

For the experiment, the target named is Luciferin 4-monooxygenase (Photinus pyralis) (UniProt P08659). Nature of the experiment: qHTS Assay for Inhibitors of Firefly Luciferase from the GSK Published Protein Kinase Inhibitor Set. The method in brief: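 Enzyme-level luminescence assay: compounds titrated (about 60uM down to 300pM) into substrate buffer (10uM ATP, 10uM D-luciferin, pH 7.5 Tris acetate with Mg, Tween-20, BSA), then 10nM firefly luciferase added; read after ~5 min.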
(In general: qHTS replaces the single test concentration by a dilution series.)
Potency means the concentration at half of the fitted maximal effect.

Chain of Luciferin 4-monooxygenase (Photinus pyralis) (P08659 whole entry, looked up): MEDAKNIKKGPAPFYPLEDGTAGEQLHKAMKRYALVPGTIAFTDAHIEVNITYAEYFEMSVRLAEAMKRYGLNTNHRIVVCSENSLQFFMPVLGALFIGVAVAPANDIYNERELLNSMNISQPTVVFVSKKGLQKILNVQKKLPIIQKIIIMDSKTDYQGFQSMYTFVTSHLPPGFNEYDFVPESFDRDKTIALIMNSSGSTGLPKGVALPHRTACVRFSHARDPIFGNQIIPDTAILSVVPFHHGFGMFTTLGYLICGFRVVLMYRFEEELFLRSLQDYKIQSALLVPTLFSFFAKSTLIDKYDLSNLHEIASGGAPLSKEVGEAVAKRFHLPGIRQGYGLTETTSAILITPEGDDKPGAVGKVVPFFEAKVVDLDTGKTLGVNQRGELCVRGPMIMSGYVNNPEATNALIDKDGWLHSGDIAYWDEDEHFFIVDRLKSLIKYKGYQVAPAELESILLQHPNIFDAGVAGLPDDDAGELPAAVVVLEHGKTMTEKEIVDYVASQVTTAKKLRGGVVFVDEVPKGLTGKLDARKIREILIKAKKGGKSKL

With `COc1cc(C)c(N(C)C(=O)CN(C)C)cc1Nc1nc(Nc2cccc(F)c2C(N)=O)c2cc[nH]c2n1`, the Potency entry was “inactive”.

`CCn1c(-c2nonc2N)nc2cncc(C(=O)NCCNC)c21`: the Potency result was “inactive”.

Take `COc1cc(Nc2ncc(-c3ccccc3)o2)cc(OC)c1OC`: the Potency result is “inactive”.

As for `CCn1c(-c2nonc2N)nc2c(C#CC(C)(C)O)nc(OC(CN)c3ccccc3)cc21` (stereo not drawn), the Potency result is “inactive”.

For the compound `COC(=O)Nc1nc2ccc(Oc3ccc(NC(=O)Nc4cccc(C(=O)O)c4)cc3)cc2[nH]1`, the Potency was 116 nM (active).

`N#Cc1c(NC(=O)CN2CCOCC2)sc2c1CCCC2`: the Potency result was “inactive”.

In the case of `COc1ccc(-c2coc3ncnc(N)c23)cc1`, the Potency result is “inactive”.

With `CS(=O)(=O)CCNCc1ccc(-c2ccc3ncnc(Nc4ccc(OCc5ccccc5)c(C(F)(F)F)c4)c3c2)o1`, the Potency entry was “inactive”.

As to `NCc1ccc(-n2c(-c3nonc3N)nc3cnccc32)cc1`, the Potency entry is “inactive”.

In the case of `CNC(=O)c1cncc(C=Cc2ccccc2Cl)c1`, the Potency is 9190 nM (active).

Take `NS(=O)(=O)c1ccc(Nc2ncc(-c3ccccc3)o2)cc1`: the Potency result is “inactive”.

Take `COc1cc2ncn(-c3cc(OCc4ccccc4C(F)(F)F)c(C(N)=O)s3)c2cc1OC`: the Potency result is “inactive”.

As to `CCn1c(-c2nonc2N)nc2cncc(C(=O)N3CCC(N)C3)c21` (stereo not drawn), the Potency entry was “inactive”.

Consider `CCNC(=O)OC1CNC(C#Cc2cc3ncnc(Nc4ccc(OCc5cccc(F)c5)c(Cl)c4)c3s2)C1` (stereo not drawn), for which the Potency entry is “inactive”.

Consider `COc1ccc(-c2nn3ncccc3c2-c2ccnc(Nc3ccc(Cl)c(C(F)(F)F)c3)n2)cc1`, for which the Potency entry is “inactive”.

On to `N#Cc1cccc(Nc2ncc(-c3ccccc3)o2)c1`, for which the Potency is 1030 nM (active).

Regarding `Cc1ccc(C(=O)NC(C)C)cc1-c1ccc(C(=O)NCC2CC2)cc1`, the Potency entry is “inactive”.

For `COc1cc2ncn(-c3cc(OCc4ccccc4C(F)(F)F)c(C(=O)N(C)C)s3)c2cc1OC`, the Potency entry was “inactive”.

For `CCn1c(-c2nonc2N)nc2c(C#CC(C)(C)O)nc(OCC(N)c3ccccc3)cc21` (stereo not drawn), the Potency result is “inactive”.

On to `COc1ccc2ncnc(Nc3ccc(OCc4ccccc4)cc3)c2c1`, for which the Potency result was “inactive”.

For the compound `COc1ccc(COc2ccc(Cc3cnc(N)nc3N)cc2OC)cc1`, the Potency entry is “inactive”.

On to `CS(=O)(=O)CCN(CC#N)Cc1ccc(-c2ccc3ncnc(Nc4ccc(OCc5cccc(F)c5)c(Cl)c4)c3c2)o1`, for which the Potency entry was “inactive”.

Regarding `CN(C)CCCn1c(-c2nonc2N)nc2cnccc21`, the Potency result is “inactive”.

On to `CCn1c(-c2nonc2N)nc2c(C#CC(C)(C)O)ncc(OCC3CCCN3)c21` (stereo not drawn), for which the Potency entry was “inactive”.

For `COc1ccc(CNC(=O)c2ccc(-c3cc(-c4nnc(C)o4)ccc3C)cc2)cc1`, the Potency result is “inactive”.

As for `COc1cc2c(cc1Nc1nc(N3CCc4ccccc43)c3cc[nH]c3n1)N(C(=O)CN(C)C)CC2`, the Potency entry is “inactive”.

With `COC(=O)c1cncc(C=Cc2c(C)cc(O)cc2C)c1`, the Potency entry was “inactive”.

As for `CCn1c(-c2nonc2N)nc2c(C#CC(C)(C)O)ncc(OCC3CCNCC3)c21`, the Potency entry was “inactive”.

Take `NC(=O)c1cc(-c2ccc(F)cc2)cc(-c2ccncc2)c1N`: the Potency entry is “inactive”.

For the compound `Cc1nc(-c2ccccc2)n2nc(NCCCN3CCOCC3)ncc12`, the Potency entry was “inactive”.

Regarding `CNC(=O)c1cc(-c2ccc(F)cc2)cc(-c2ccc(S(=O)(=O)N3CCCC3)cc2)c1N`, the Potency entry was “inactive”.

For the compound `Cc1nnc(-c2cccc(-c3ccc(C(=O)NCC4CC4)cc3)c2)o1`, the Potency result was “inactive”.

For `Cc1cc(-c2ccccn2)cc(C)c1C=Cc1cncc(-c2nn[nH]n2)c1`, the Potency result was “inactive”.
